The campaign covered roughly 310,000 compounds. About 14,000 (4.5%) showed an effect of 50% or more. The effect is printed as a negative number. This excerpt belongs to a sample that is enriched for strong results.
molecular target: human ether-à-go-go-related gene (hERG) potassium channel (human, UniProt Q12809); assay: primary screen, population patch clamp on CHO cells stably expressing hERG; higher = less effect of the substance
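Also: peak tail current of the secondary pulse compared with the same well before compound.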

Sequence of human ether-à-go-go-related gene (hERG) potassium channel (Q12809 whole entry, looked up): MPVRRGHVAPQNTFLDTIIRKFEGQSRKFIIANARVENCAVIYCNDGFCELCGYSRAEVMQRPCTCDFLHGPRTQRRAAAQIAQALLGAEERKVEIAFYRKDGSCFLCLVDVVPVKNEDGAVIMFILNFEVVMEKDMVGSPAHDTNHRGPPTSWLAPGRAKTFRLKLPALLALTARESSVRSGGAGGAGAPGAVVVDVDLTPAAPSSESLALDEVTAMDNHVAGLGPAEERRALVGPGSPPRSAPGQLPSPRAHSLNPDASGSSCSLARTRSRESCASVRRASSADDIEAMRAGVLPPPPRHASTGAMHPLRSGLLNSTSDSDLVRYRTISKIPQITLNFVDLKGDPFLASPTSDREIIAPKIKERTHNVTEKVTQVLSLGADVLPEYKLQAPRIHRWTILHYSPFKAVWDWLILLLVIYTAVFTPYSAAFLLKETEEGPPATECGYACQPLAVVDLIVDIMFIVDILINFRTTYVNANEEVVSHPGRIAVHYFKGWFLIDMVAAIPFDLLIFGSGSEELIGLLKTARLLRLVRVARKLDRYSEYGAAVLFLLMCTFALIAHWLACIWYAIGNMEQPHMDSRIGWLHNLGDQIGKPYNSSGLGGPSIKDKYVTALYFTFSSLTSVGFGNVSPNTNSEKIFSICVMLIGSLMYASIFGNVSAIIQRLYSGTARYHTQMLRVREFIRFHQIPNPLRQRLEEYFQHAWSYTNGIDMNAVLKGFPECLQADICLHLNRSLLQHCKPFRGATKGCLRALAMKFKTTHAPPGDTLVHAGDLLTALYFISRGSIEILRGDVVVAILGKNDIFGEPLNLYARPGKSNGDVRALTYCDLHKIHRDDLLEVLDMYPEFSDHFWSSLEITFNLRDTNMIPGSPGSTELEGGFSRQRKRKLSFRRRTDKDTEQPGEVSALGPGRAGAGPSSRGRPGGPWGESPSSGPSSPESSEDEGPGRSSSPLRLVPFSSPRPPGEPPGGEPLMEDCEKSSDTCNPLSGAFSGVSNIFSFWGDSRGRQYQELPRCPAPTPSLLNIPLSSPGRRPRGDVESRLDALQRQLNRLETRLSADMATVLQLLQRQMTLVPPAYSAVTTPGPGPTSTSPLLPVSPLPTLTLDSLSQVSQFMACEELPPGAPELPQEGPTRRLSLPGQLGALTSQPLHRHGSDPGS

Structure (SMILES) | hERG current change (%, negative = inhibition) at 10uM [%]
C(=N\c1nc2ccccc2n1CCN1CCOCC1)/c1cccs1 | -20.7
CCCOc1ccc(CN(CCO)CCO)cc1[N+](=O)[O-].Cl | -54.2
CC1CCC[C@H](O)CCCCCc2cc(O)cc(O)c2C(=O)O1 (stereo partly drawn) | 5.64
CN(CCC(=O)Nc1ccc(Cl)cc1)Cc1ccccc1.Cl | -39.9
O=C(COC(=O)c1ccc(Sc2ccccc2)c([N+](=O)[O-])c1)NC1CCS(=O)(=O)C1 (stereo not drawn) | -83.3
CCCC12CN3CC(C)(CN(C1)C3c1ccco1)C2=O (stereo not drawn) | -4.64
CCOc1ccccc1NC(=O)c1cc(CC(C)C)oc1C | -0.536
CCC(C)(C)n1nnnc1C(c1cccnc1)N1CCCC(C)C1 (stereo not drawn) | 3.14
O=C(Nc1nc2ccccc2n1CCN1CCOCC1)c1ccc(Cl)cc1 | 1.72
O=C(NCc1ccncc1)c1ccccc1Nc1ccc(SC(F)F)cc1 | -63.9
CN(C)C(=O)N1CCNCC1.Cl | 12.8
COc1cc(Cn2nnc3ccccc32)cc(Br)c1O | 3
CC1CCN(CCCNC(=O)C2CCCN(c3ncnc4c3nc3n4CCCCC3)C2)CC1 (stereo not drawn) | -3.75
CC(=O)Nc1ccc(S(=O)(=O)N2CC(=O)NC(=O)C2)cc1 | 29.9
CCc1nnc(NC(=O)CSc2nnc(-c3cccnc3)n2C)s1 | 13.6
COc1ccc(OCC(=O)N2CCN(S(=O)(=O)c3ccc(Cl)s3)CC2)cc1 | -0.573
COc1cc(OC)cc(C(=O)NCC2CCCN(Cc3cccc(C(C)=O)c3)C2)c1 (stereo not drawn) | -25.3
COc1ccc(CN2CCSCC2)c(OC)c1C | 13.5
CCN1CCN(C(=O)Cc2ccccc2OC)CC1 | 13.3
CN(Cc1ccccc1OCCO)CC1CCCN(CCc2ccc(Cl)cc2)C1 (stereo not drawn) | -66.9
Cc1ccc(N2CCN(C(=O)c3nn(C)c4c3CS(=O)(=O)c3ccccc3-4)CC2)c(C)c1 | -3
CC(C)(C)CC(=O)NCCc1csc(-c2ccccc2)n1 | -7.63
Cc1ccc2nc(/N=C(\N)NC(=O)NC3CCCCC3)nc(C)c2c1 | -76.4
CCOc1ccc(Br)cc1S(=O)(=O)Nc1ccccc1N1CCOCC1 | -15.8

From paper PMC4336329 (PLoS ONE, 2015)
